What all share (experiment): DAPPL (digital affinity profiling via proximity ligation, sequencing); 10 mM Tris-HCl pH 7.5, 50 mM NaCl, 1 mM DTT, 4% glycerol, room temperature, 30 min; GST-TFs on glutathione beads, 16-mer random dsDNA library, 0.1% formaldehyde crosslink after washing; high values mean tight binding
One assay addresses T1, FLI1 (Homo sapiens, UniProt Q01543 1-452).
T1 sequence: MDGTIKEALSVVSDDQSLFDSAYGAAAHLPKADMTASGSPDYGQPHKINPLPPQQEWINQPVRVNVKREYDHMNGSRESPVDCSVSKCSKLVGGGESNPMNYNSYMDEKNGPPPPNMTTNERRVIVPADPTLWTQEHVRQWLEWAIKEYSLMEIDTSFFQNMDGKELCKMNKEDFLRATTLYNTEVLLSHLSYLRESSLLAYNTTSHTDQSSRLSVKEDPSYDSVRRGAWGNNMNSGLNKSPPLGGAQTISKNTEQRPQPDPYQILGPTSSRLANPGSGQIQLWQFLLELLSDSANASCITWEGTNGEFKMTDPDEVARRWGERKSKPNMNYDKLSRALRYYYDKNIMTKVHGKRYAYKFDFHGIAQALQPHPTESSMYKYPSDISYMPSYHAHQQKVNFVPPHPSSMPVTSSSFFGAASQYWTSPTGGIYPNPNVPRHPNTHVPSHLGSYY
Conditions: protein: recombinant; tags: N-terminal GST; dsDNA, one strand shown. An outline of the steps: (§1)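 Pools of DNA-barcoded human transcription factors, expressed in yeast as GST fusions on glutathione beads and combined with a tag-only sample, were incubated with 200 nmole of a 16-mer random double-stranded DNA library. Incubation took 30 min at room temperature in Tris/NaCl/DTT/glycerol buffer and was followed by washing, 0.1% formaldehyde crosslinking, proximity ligation (BsaI/T4 ligase, 1 h, 37 °C), PCR amplification and sequencing on an Illumina NextSeq500. Binding signal is the ratio of a hexamer's read frequency for a factor to its frequency for the tag-only sample.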

In another assay the target is T2, ELK1 (Homo sapiens, UniProt P19419 1-428).
T2 sequence: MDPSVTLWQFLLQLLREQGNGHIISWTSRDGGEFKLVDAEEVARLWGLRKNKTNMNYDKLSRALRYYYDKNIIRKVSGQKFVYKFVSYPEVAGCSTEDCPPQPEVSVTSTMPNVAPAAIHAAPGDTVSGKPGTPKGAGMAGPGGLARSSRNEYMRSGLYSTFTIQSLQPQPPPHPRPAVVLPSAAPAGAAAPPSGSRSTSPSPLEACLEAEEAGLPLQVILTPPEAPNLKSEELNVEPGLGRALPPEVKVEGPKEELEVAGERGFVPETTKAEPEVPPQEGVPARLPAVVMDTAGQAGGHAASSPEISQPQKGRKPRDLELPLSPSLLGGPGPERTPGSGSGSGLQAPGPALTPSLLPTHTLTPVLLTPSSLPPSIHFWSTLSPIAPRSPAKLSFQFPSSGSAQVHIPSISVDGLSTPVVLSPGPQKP
The conditions noted are these: protein: recombinant; tags: N-terminal GST; dsDNA, one strand shown. An outline of the steps:
as §1

The target of another assay is T3, GABPA (Homo sapiens, UniProt Q06546 1-454).
T3 sequence: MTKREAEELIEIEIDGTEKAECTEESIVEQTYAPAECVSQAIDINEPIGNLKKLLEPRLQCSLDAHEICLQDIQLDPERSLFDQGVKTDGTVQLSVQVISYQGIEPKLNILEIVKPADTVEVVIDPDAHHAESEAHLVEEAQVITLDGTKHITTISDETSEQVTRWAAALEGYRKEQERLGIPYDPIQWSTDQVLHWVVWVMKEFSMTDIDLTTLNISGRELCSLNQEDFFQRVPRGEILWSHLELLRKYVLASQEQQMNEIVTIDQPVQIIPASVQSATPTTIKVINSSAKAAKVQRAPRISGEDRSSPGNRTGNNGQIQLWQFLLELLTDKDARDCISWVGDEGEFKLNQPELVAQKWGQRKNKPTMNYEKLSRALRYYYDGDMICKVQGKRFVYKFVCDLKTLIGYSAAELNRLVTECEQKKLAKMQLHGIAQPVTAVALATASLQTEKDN
The conditions noted are these: protein: recombinant; tags: N-terminal GST; dsDNA, one strand shown. A digest of the protocol: as §1

The target in the next assay is T4, ERG (Homo sapiens, UniProt P11308 1-479).
T4 sequence: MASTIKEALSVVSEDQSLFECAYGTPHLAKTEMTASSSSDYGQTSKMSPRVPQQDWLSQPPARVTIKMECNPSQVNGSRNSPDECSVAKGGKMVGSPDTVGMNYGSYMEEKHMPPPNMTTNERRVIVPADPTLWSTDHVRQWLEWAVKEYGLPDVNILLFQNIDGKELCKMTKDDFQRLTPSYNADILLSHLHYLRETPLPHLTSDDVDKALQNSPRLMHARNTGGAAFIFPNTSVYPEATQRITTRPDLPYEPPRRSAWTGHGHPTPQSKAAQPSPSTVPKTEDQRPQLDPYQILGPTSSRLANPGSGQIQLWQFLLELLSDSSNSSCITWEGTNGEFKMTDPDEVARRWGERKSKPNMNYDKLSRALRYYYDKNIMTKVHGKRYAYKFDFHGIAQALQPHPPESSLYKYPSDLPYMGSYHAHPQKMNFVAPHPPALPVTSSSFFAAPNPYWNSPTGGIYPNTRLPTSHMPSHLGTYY
Conditions: protein: recombinant; tags: N-terminal GST; dsDNA, one strand shown. An outline of the steps:
as §1

The next assay concerns the target ELF1 (Homo sapiens, UniProt P32519 1-619). Conditions: protein: recombinant; tags: N-terminal GST; dsDNA, one strand shown. A digest of the protocol:
as §1

The next assay has as its target T5, EHF (Homo sapiens, UniProt Q9NZC4 1-300).
T5 sequence: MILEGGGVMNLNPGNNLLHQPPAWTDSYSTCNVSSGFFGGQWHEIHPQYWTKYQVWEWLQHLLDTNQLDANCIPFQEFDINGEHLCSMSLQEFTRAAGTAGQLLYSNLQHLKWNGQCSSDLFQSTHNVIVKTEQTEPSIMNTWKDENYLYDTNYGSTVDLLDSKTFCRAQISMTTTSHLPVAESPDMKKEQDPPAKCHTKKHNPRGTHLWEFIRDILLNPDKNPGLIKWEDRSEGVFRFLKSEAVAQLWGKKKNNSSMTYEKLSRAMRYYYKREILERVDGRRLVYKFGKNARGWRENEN
The conditions noted are these: protein: recombinant; tags: N-terminal GST; dsDNA, one strand shown. A digest of the protocol:
as §1

A further assay concerns the target SPI1 (Homo sapiens, UniProt P17947 1-270). The conditions noted are these: protein: recombinant; tags: N-terminal GST; dsDNA, one strand shown. A digest of the protocol:
as §1

In another assay the target is T6, ELK3 (Homo sapiens, UniProt P41970 1-407).
T6 sequence: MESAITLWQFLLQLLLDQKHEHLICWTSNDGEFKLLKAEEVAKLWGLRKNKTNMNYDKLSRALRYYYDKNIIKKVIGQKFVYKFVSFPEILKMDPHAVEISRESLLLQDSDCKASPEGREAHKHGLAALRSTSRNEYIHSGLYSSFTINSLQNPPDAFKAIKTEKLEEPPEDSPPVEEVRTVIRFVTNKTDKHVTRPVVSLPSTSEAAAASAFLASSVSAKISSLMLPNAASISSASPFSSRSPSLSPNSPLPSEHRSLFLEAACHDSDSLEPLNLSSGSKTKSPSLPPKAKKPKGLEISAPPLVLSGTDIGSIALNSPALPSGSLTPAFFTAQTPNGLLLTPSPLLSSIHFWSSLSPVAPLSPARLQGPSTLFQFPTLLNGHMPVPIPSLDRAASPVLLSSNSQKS
Conditions: protein: recombinant; tags: N-terminal GST; dsDNA, one strand shown. An outline of the steps:
as §1

In a further assay the target is T7, FEV (Homo sapiens, UniProt Q99581 1-238).
T7 sequence: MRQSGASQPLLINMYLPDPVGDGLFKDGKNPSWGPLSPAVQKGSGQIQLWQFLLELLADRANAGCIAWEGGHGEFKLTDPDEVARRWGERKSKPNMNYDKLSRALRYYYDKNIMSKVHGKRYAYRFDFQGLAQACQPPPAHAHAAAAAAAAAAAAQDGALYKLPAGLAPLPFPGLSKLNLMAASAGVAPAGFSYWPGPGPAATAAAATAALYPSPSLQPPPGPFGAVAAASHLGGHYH
Conditions: protein: recombinant; tags: N-terminal GST; dsDNA, one strand shown. A digest of the protocol: as §1

The target of another assay is ETV5 (Homo sapiens, UniProt P41161 1-510). The conditions noted are these: protein: recombinant; tags: N-terminal GST; dsDNA, one strand shown. A digest of the protocol:
as §1

The next assay deals with HSF1 (Homo sapiens, UniProt Q00613 1-529). Conditions: protein: recombinant; tags: N-terminal GST; chain copies: 3; dsDNA, one strand shown. A digest of the protocol:
as §1

In a further assay the target is T8, SPIC (Homo sapiens, UniProt Q8N5J4 1-248).
T8 sequence: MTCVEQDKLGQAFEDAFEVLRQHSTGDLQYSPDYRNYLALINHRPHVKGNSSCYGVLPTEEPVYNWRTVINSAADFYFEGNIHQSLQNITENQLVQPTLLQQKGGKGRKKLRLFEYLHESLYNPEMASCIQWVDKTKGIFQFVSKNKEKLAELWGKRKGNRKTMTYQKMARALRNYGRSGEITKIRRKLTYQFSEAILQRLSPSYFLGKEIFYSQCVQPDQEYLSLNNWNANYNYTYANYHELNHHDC
The conditions noted are these: protein: recombinant; tags: N-terminal GST; dsDNA, one strand shown. A digest of the protocol: as §1

In another assay the target is ELF4 (Homo sapiens, UniProt Q99607 1-663). The conditions noted are these: protein: recombinant; tags: N-terminal GST; dsDNA, one strand shown. An outline of the steps:
as §1

In another assay the target is T9, ELK4 (Homo sapiens, UniProt P28324-2 1-405).
T9 sequence: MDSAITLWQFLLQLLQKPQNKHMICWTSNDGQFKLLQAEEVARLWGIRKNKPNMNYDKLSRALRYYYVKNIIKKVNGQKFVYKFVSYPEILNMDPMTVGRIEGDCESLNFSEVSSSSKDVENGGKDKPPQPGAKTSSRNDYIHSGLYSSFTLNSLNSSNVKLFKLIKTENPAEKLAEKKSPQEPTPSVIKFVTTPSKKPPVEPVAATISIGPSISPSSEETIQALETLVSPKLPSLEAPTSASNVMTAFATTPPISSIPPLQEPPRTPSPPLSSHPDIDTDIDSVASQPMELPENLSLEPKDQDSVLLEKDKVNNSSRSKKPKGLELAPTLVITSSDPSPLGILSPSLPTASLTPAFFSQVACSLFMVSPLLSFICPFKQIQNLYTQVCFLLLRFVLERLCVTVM
The conditions noted are these: protein: recombinant; tags: N-terminal GST; dsDNA, one strand shown. A digest of the protocol:
as §1

A further assay concerns the target T10, ETV2 (Homo sapiens, UniProt O00321 1-342).
T10 sequence: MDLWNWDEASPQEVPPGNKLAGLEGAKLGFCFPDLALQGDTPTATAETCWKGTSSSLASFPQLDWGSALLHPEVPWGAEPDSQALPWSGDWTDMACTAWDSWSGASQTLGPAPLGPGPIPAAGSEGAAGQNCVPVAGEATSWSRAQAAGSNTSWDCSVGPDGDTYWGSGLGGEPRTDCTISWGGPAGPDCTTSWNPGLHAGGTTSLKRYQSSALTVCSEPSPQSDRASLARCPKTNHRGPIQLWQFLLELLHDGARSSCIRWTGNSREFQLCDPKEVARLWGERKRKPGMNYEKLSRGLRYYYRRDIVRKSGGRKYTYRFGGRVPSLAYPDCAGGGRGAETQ
The conditions noted are these: protein: recombinant; tags: N-terminal GST; dsDNA, one strand shown. A digest of the protocol: as §1

The next assay addresses T11, ELF3 (Homo sapiens, UniProt P78545 1-371).
T11 sequence: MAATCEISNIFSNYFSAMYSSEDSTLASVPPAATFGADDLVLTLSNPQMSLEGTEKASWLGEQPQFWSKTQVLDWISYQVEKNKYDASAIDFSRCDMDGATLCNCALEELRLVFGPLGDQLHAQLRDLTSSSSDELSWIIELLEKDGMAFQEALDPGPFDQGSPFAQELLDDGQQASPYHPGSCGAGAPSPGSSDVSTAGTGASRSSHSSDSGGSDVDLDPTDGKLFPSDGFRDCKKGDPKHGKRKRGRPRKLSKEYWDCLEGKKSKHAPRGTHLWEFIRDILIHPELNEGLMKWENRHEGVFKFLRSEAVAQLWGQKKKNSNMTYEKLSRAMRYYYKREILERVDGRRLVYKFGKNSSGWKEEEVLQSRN
Conditions: protein: recombinant; tags: N-terminal GST; dsDNA, one strand shown. An outline of the steps: as §1

The target in a further assay is CRX (Homo sapiens, UniProt O43186 1-299). The conditions noted are these: protein: recombinant; tags: N-terminal GST; dsDNA, one strand shown. A digest of the protocol: as §1
Sequence of CRX (O43186 whole entry): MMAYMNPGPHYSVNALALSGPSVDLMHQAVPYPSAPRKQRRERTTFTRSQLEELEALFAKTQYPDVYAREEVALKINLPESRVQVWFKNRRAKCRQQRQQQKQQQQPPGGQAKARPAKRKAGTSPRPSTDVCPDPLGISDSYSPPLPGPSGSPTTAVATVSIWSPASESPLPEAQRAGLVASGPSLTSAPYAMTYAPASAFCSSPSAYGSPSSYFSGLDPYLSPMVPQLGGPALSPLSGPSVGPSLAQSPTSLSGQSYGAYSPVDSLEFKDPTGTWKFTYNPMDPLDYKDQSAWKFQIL
A further assay deals with ETV1 (Homo sapiens, UniProt P50549 1-477). The conditions noted are these: protein: recombinant; tags: N-terminal GST; dsDNA, one strand shown. An outline of the steps:
as §1

Sequence of ETV1 (P50549 whole entry): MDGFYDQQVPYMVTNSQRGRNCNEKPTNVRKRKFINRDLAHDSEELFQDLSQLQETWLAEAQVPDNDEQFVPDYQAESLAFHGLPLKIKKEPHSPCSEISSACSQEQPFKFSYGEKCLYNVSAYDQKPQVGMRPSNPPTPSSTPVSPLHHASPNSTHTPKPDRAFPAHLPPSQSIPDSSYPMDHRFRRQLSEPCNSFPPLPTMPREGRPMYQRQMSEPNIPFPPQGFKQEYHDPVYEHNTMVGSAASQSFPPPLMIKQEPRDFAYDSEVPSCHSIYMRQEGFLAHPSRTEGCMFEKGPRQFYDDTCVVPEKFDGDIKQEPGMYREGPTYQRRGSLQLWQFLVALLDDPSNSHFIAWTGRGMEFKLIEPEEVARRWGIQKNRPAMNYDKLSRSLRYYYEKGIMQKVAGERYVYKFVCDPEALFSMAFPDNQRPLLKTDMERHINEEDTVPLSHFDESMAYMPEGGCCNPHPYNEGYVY
Sequence of ELF4 (Q99607 whole entry): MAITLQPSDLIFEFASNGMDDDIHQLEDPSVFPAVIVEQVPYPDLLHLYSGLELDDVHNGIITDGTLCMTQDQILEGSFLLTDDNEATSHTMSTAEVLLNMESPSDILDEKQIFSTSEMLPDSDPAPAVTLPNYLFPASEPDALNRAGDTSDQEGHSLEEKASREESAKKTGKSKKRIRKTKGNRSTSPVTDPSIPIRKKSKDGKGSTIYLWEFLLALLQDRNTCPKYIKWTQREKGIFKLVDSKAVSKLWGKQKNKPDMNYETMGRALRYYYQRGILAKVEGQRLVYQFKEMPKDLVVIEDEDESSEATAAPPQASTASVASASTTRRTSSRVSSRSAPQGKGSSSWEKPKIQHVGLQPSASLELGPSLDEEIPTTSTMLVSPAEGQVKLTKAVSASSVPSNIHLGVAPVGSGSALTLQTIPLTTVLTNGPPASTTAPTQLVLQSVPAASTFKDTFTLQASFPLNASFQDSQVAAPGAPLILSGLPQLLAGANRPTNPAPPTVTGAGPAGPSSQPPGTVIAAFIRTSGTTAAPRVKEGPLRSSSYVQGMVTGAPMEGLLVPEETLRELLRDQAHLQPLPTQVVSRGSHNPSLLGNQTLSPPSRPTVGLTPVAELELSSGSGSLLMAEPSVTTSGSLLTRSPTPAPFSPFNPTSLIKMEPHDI
Sequence of ELF1 (P32519 whole entry): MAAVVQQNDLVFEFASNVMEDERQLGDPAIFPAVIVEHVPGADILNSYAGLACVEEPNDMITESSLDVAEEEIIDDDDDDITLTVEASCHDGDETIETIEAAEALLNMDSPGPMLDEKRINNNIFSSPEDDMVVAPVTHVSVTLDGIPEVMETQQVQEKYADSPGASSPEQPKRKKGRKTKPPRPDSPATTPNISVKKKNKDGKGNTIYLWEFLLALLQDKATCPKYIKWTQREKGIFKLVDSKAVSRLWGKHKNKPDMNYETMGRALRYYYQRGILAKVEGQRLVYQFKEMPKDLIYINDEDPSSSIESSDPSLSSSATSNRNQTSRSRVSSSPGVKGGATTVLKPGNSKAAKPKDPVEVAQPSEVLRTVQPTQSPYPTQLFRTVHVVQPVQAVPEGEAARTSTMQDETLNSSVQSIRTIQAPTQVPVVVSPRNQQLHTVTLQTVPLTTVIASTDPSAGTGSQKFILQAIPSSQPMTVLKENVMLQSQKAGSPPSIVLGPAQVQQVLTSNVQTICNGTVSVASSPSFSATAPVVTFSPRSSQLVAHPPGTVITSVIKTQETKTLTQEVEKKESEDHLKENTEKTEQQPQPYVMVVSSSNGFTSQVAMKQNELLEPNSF
Sequence of ETV5 (P41161 whole entry): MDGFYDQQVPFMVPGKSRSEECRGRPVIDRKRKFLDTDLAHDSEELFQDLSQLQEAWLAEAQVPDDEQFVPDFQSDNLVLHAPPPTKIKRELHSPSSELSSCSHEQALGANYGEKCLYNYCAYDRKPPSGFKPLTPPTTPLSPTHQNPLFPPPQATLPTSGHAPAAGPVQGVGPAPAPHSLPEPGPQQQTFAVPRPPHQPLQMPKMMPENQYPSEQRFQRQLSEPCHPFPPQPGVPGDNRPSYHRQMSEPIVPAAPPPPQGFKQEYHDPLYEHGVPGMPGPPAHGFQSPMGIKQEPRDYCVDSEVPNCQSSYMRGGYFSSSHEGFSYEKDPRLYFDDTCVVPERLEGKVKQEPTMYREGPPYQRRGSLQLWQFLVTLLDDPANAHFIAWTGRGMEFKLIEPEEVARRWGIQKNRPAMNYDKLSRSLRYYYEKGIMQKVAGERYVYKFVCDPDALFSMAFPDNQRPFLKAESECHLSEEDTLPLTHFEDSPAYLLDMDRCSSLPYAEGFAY
Sequence of HSF1 (Q00613 whole entry): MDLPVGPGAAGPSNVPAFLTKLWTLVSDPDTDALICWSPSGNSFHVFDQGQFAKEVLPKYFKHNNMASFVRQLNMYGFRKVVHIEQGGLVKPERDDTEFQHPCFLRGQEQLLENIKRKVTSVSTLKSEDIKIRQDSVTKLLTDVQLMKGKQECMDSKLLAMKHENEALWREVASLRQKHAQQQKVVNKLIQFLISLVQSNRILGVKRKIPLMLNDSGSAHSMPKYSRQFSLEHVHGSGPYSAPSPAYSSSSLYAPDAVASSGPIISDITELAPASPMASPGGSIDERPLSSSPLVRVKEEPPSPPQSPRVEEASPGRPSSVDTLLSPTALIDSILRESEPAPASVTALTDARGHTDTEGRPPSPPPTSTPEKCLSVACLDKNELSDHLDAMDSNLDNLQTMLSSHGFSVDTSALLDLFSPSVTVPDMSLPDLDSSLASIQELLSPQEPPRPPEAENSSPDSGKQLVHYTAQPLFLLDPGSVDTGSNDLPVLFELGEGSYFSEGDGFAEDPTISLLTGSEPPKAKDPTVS

Take ATACTG: the binding signal with FLI1 was 1.1 fold enrichment (6-mer frequency, TF over GST control); in the assay with ELK1 it was 1.09 fold enrichment (6-mer frequency, TF over GST control); in the assay with GABPA, 1.16 fold enrichment (6-mer frequency, TF over GST control); with ERG it was 1.06 fold enrichment (6-mer frequency, TF over GST control); with ELF1, 1.09 fold enrichment (6-mer frequency, TF over GST control); with EHF, 1.1 fold enrichment (6-mer frequency, TF over GST control). The binding signal in the assay with SPI1 was 1.14 fold enrichment (6-mer frequency, TF over GST control); in the assay with ELK3 it was 1.14 fold enrichment (6-mer frequency, TF over GST control); in the assay with FEV, 1.04 fold enrichment (6-mer frequency, TF over GST control); with ETV5 it was 1.15 fold enrichment (6-mer frequency, TF over GST control); with HSF1 it was 1.06 fold enrichment (6-mer frequency, TF over GST control); with SPIC it was 1.06 fold enrichment (6-mer frequency, TF over GST control). For the same sequence, the binding signal with ELF4 was 1.16 fold enrichment (6-mer frequency, TF over GST control); with ELK4 it was 1.29 fold enrichment (6-mer frequency, TF over GST control); in the assay with ETV2, 1.32 fold enrichment (6-mer frequency, TF over GST control); with ELF3, 1.18 fold enrichment (6-mer frequency, TF over GST control); with CRX it was 1.11 fold enrichment (6-mer frequency, TF over GST control); with ETV1, 1.05 fold enrichment (6-mer frequency, TF over GST control).

For the origin of these results see article PMC7862700, “An all-to-all approach to the identification of sequence-specific readers for epigenetic DNA modifications on cytosine”.
